Laboratory results: PubChem BioAssay
Records with an inconclusive call do not appear. Active and inactive are the calls of the source. Unless noted, no stated cut-off is given here; in the data, active means inhibition above about 30%; inactive means the rest.

Legend:
[1] = reducers of endogenous Her2 protein level, primary screen, SKBR3 breast tumor cells, AlphaScreen, ATP viability (AID 461;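 active means Her2 level under about 52% in both replicate screens, with viability over 70% of control, limit read from the data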;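 on Her2 level: lower value means less Her2 protein in the cells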;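 on viability: percent of carrier control wells set as 100% viability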); conditions: 18-24 h, measured here: SKBR3 viability, ATP luminescence, at 10 µM
[2] = target: Receptor tyrosine-protein kinase erbB-2 (Homo sapiens) (UniProt P04626); assay: as above; conditions: 18-24 h, at 10 µM, stronger effect = lower value
Sequence of Receptor tyrosine-protein kinase erbB-2 (Homo sapiens) (P04626 whole entry, looked up): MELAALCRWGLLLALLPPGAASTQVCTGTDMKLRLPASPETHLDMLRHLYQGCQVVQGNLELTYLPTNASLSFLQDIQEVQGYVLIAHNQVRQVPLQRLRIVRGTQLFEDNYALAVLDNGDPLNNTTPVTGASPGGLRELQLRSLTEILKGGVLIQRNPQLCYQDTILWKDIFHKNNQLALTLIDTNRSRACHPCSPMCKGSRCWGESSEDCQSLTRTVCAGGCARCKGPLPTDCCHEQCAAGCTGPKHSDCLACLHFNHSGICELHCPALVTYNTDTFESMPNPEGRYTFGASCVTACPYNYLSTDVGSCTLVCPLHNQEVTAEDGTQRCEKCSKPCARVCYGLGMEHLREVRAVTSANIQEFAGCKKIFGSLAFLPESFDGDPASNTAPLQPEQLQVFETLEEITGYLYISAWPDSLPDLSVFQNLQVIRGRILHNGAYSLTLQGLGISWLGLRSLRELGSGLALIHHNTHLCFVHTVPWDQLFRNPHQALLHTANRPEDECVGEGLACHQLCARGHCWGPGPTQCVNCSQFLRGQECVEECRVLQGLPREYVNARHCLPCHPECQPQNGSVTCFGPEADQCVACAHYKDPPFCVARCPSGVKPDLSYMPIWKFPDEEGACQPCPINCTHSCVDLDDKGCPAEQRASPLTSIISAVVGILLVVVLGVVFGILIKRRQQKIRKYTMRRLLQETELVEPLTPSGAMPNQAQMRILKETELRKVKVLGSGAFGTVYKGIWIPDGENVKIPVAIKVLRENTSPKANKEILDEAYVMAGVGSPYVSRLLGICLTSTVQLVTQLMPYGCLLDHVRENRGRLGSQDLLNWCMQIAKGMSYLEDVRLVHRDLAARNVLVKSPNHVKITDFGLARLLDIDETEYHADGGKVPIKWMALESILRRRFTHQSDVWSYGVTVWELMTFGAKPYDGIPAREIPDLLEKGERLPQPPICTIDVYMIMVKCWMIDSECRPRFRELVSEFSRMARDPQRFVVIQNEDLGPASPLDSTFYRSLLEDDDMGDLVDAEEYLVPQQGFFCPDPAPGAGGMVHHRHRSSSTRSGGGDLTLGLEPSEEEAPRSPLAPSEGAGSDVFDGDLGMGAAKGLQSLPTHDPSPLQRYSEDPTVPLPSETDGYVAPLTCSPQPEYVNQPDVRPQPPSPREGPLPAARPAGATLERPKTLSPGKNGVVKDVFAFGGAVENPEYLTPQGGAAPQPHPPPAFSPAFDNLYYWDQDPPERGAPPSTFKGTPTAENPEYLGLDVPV

[3] = SK-BR-3 cell growth inhibitors, pilot screen, 24 h, human (AID 572;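 active means viability at or below 10% of carrier control in both of two separate runs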;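 further: compound exposure lasted between 18 and 24 h rather than exactly 24 h; 100% = carrier-treated control wells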); conditions: SK-BR-3 viability, CellTiter-Glo luminescence, at 10 µM, stronger effect = lower value
[4] = HUVEC growth inhibition – cell-based, human, primary screen (AID 575;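 active means viability at or below 30% in both replicate assays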;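 further: 100% = median of untreated cell wells with 0.1% DMSO on each plate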); conditions: HUVEC proliferation, CellTiter-Glo luminescence, 72 h; at 10 µM; stronger effect = lower value
[5] = growth inhibitors of H69AR lung tumor, primary screen, human, duplicate replicates (AID 580;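 active means viability at or under a set limit in both replicates, limit being median viability minus 3 SD, cut at about 48% in these data, passing the limit was not always enough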;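 further: 100% = mean luminescence of untreated wells and 0% = no signal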); conditions: H69AR lung tumor cells viability, ATP luminescence, 72 h; at 10 µM; stronger effect = lower value
[6] = reversal of MRP1-mediated doxorubicin resistance, pilot screen, H69AR cells, doxorubicin co-treatment (AID 601;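 active means viability loss from added drug above about 55%, and viability with drug at most 40%, in both replicates, limit read from the data, passing the limit was not always enough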); conditions: CellTiter-Glo, 72 h, at 10 µM; for differential viability (reversal): stronger effect = higher value
[7] = 384-well plate pilot, post-Golgi transport modulator project, inhibition of yeast transport mutant growth (AID 636; in the data active means inhibition above about 31%); conditions: absorbance 615 nm, about 18 h, stronger effect = higher value
[8] = growth suppression of yeast trafficking mutant, preliminary HTS, modulators of trafficking downstream of Golgi apparatus project, 1536-format plate, OD 615 nm (AID 637); conditions: yeast transport mutant growth, absorbance 615 nm, 18 h; stronger effect = higher value
[9] = OD615 S. cerevisiae growth inhibition, permissive medium, pilot counter-assay, permissive growth control for S. cerevisiae lifespan shortening project (AID 705;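 active means growth inhibition above 25% in both replicates, a cutoff set 3 SD above the mean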); conditions: OD615, 24 h, at 10 µM, stronger effect = higher value
[10] = Restrictive medium S. cerevisiae growth inhibition, OD615, pilot screen of yeast lifespan reduction project, restrictive growth control (AID 706;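 active means growth inhibition above a set limit, 3 SD over mean compound inhibition, in both replicates, cut at about 43% in these data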;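 further: modified DeaD lifespan yeast strain shifted to restrictive glucose medium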); conditions: OD615, 48 h, at 10 µM, stronger effect = higher value
[11] = viability gain of MRP-1-high H69AR cells under doxorubicin, pilot screen, MRP-1 activator project, CellTiter-Glo, duplicate (AID 807;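 active means viability increase at or above a cutoff of the median across tested compounds plus 3 SD, cut at about 8.5% in these data, passing the limit was not always enough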;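 further: compound pretreatment 18-22 h then 72 h combined with doxorubicin; 0% = doxorubicin alone and 100% = vehicle without doxorubicin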); conditions: H69AR viability with doxorubicin, CellTiter-Glo luminescence; at 10 µM; stronger effect = higher value
[12] = growth suppression of beta-catenin knockout HCT116, pilot screen, human colon tumor cells (AID 823;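 active means cell viability at or below a set limit in both duplicate runs, the limit being the all-compound median minus 4 SD, cut at about 23% in these data, passing the limit was not always enough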;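 further: 0% = wells killed by 20 µM Hyamine and 100% = untreated DMSO cell wells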); conditions: CellTiter-Glo, 60 h, at 10 µM, stronger effect = lower value
[13] = growth suppression of PTEN-deleted HCT116, pilot screen, cell-based, HCT116 clonal line, CellTiter-Glo (AID 824;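 active means viability at or below 27.92% in each of two runs, the all-compound median minus 4 SD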;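 further: 0% = 20 µM Hyamine control and 100% = vehicle cell control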); conditions: 60 h, at 10 µM, stronger effect = lower value
[14] = inhibitors of the yeast RAM network, pilot screen, dse1pr::URA3 reporter, 5-FOA selection (AID 869;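 active means inhibition over a set limit, the all-compound mean plus 3 SD, in both replicate runs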;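 further: 0% = DMSO wells with no growth and 100% = 10 µM 1-NA-PP1 with full growth; RAM network block rescues cells from 5-FOA so hits raise OD615 growth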); conditions: S. cerevisiae dse1pr::URA3 5-FOA growth, OD615, 2 d; at 10 µM; stronger effect = higher value; strain carries analog-sensitive mutant Cbk1 kinase
[15] = RAM signaling pathway blockade in yeast – S. cerevisiae, Pdr1DBD-CYC8 efflux-inhibited sensitized strain, primary screen (AID 1298;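 active means RAM network inhibition above 8.4% in each of two replicates, 3 SD over the compound average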;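 further: 0% = DMSO untreated cells without growth and 100% = 10 µM 1-NA-PP1 full growth; higher means more yeast growth rescued from 5-FOA killing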); conditions: S. cerevisiae cbk1-as DSE1-URA3 strain, 5-FOA growth OD615, 2 d; at 50 µM; stronger effect = higher value
[16] = H69AR cells + 2 uM doxorubicin, measured here: viability with 2 uM doxorubicin, stronger effect = lower value
[17] = H69AR cells, compound alone cytotoxicity

SMILES	viability [1] [%]	Her2 level [2]	viability [3]	viability [4]	viability [5]	differential viability (reversal) ([6]; H69AR cells + 2 uM doxorubicin)	viability [6, 16] [%]	viability [6, 17] [%]	inhibition [7]	inhibition [8]	growth inhibition [9]	growth inhibition [10]	viability increase [11]	viability [12]	viability [13]	inhibition [14]	RAM network inhibition [15]
Cc1cc(C)n(-c2ccc(N3CCOCC3)nn2)n1	108	99% (inactive)	108% (inactive)	98.1% (inactive)	89.5% (inactive)	-4.32% (inactive)	93.8	89.5	0% (inactive)	0% (inactive)	1.14% (inactive)	10.2% (inactive)	-0.17% (inactive)	103% (inactive)	101% (inactive)	0.245% (inactive)	-0.52% (inactive)
CNC(=O)CN(c1ccc(C(C)C)cc1)S(C)(=O)=O	94	108% (inactive)	94% (inactive)	95.6% (inactive)	86.3% (inactive)	0.39% (inactive)	85.9	86.3	-3.25% (inactive)	-4% (inactive)	-10.4% (inactive)	-21.6% (inactive)	0.08% (inactive)	95% (inactive)	96.1% (inactive)	1.04% (inactive)	2.63% (inactive)
CC(CCc1ccco1)NC(=O)Cn1ncc2c1-c1ccccc1OC2 (stereo not drawn)	93	90% (inactive)	93% (inactive)	90.8% (inactive)	92.9% (inactive)	11.9% (inactive)	81	92.9	-2.4% (inactive)	-0.66% (inactive)	-5.12% (inactive)	-19% (inactive)	-4.45% (inactive)	101% (inactive)	91.3% (inactive)	1.11% (inactive)	7.86% (inactive)
Cc1nc2ccc(C(=O)c3ccccc3)cc2[nH]1	102	82% (inactive)	102% (inactive)	110% (inactive)	94.2% (inactive)	2.49% (inactive)	91.7	94.2	-3.64% (inactive)	0.33% (inactive)	-6.26% (inactive)	2.11% (inactive)	0.26% (inactive)	99.4% (inactive)	100% (inactive)	1.42% (inactive)	5% (inactive)
CCCOc1ccc(N2CC(C(=O)Nc3ccc4c(c3)OCO4)CC2=O)cc1 (stereo not drawn)	107	94% (inactive)	107% (inactive)	79.3% (inactive)	86.4% (inactive)	-9.04% (inactive)	95.4	86.4	-4.13% (inactive)	-1.67% (inactive)	-11.2% (inactive)	12.3% (inactive)	-2.44% (inactive)	107% (inactive)	102% (inactive)	2.89% (inactive)	2.77% (inactive)
O=C(CSc1ccc2nnc(-c3ccccc3)n2n1)N1CCN(c2ccccc2)CC1	93.5	114% (inactive)	93.5% (inactive)	77.9% (inactive)	83.8% (inactive)	-9.57% (inactive)	93.4	83.8	-0.13% (inactive)	7.67% (inactive)	-0.235% (inactive)	8.33% (inactive)	-3.49% (inactive)	101% (inactive)	93.8% (inactive)	0.38% (inactive)	0.93% (inactive)
COc1ccccc1S(=O)(=O)Cc1ccc(C(=O)N2CCOCC2)o1	113	98.5% (inactive)	113% (inactive)	105% (inactive)	87.6% (inactive)	-5.08% (inactive)	92.7	87.6	-2.13% (inactive)	3.5% (inactive)	1.17% (inactive)	-2.13% (inactive)	-2.08% (inactive)	106% (inactive)	97.9% (inactive)	1.65% (inactive)	0.78% (inactive)
CC(C)(C)NC(=O)CSc1nnc(-c2ccccn2)n1-c1ccccc1	98.5	126% (inactive)	98.5% (inactive)	105% (inactive)	91.9% (inactive)	0.06% (inactive)	91.9	91.9	-5.2% (inactive)	-3% (inactive)	-14% (inactive)	-6.57% (inactive)	-0.63% (inactive)	100% (inactive)	92.9% (inactive)	0.43% (inactive)	1.1% (inactive)
Cc1ccc2cccc(SCC(=O)N3CCOCC3)c2n1	103	89.5% (inactive)	103% (inactive)	61% (inactive)	90.7% (inactive)	-0.48% (inactive)	91.2	90.7	-4.03% (inactive)	-3.5% (inactive)	2.63% (inactive)	24.3% (inactive)	-2.53% (inactive)	98.9% (inactive)	101% (inactive)	2.27% (inactive)	1.88% (inactive)
